Inconclusive results are not listed. Activity calls are given as the source filed them. Rule for the calls: active = hit-call score of the fitted dose curve at least 0.9, where 1 is the maximum; inconclusive = response in the unintended direction; inactive = score below 0.9.
What was measured:
[1] = ACEA_AR_agonist_AUC_viability: ACEA Biosciences xCELLigence Real-Time Cell Analysis on Androgen Receptor Agonism for Viability (AID 2283775);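 for AC50: viability read 80 hours after compound addition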
How it was run: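 Real-time impedance tracking of 22Rv1 growth, readings every 5 min for 5 h then hourly; area-under-curve viability endpoint at 80 hours, relative to DMSO. Compounds at eight concentrations, 1:4 steps, top 100 uM, n = 2.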

[2] = ACEA_AR_antagonist_AUC_viability: ACEA Biosciences xCELLigence Real-Time Cell Analysis on Androgen Receptor Antagonism for Viability (AID 2283776);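 note: 22Rv1 human prostate cancer cells growing on impedance electrode plates; hits lower the growth signal relative to DMSO meaning cytotoxicity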
How it was run: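 Viability endpoint from label-free cell-index monitoring: 22Rv1 cultures treated with an eight-point 1:4 dilution series starting at 100 uM final, AUC at 80 h fitted against DMSO.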

[3] = target: Luciferin 4-monooxygenase (Photinus pyralis) (UniProt P08659); experiment: CCTE_Simmons_QuantiLum_inhib_2: CCTE's Firefly Luciferase Inhibition Assay, Simmons Lab (AID 2283767);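 for AC50: potency for inhibitors that lower luciferase luminescence relative to DMSO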
Chain of Luciferin 4-monooxygenase (Photinus pyralis) (P08659 whole entry, looked up): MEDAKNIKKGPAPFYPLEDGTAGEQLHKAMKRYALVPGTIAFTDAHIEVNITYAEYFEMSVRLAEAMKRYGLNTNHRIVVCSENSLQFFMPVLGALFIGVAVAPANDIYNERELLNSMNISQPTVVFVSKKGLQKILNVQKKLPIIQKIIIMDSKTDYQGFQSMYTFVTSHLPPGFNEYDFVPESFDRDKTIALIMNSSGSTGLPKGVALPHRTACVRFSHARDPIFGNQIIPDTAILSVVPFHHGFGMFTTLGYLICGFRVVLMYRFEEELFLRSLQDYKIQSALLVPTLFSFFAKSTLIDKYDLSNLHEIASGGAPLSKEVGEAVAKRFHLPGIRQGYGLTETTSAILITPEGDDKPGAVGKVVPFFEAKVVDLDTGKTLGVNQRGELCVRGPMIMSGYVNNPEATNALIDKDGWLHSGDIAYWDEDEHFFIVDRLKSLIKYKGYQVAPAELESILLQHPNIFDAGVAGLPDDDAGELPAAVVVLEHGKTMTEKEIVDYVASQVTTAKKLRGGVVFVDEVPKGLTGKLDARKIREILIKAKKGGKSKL
How it was run: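 Luminescence loss relative to DMSO vehicle defines inhibition; detection reagent containing 150 uM D-luciferin and 147 uM dATP (final, pH 7.8) is injected immediately before each read. Enzyme is preincubated with an 8-point titration (5 nM–87.5 uM final) for 30 min at 37C.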

[4] = ArunA_CellTiter_hNC: Viability Assessment in the ArunA Biomedical's Oris Neural Crest (hNC) Cell Migration Assay (AID 2283752)
How it was run: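 Cell titer was measured with the CellTiter Aqueous One reagent after 72 h of chemical dosing. Cells were H9-derived embryonic neural crest stem cells seeded on Matrigel, 60,000 per well, and given 16 h at 37C beforehand.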

[5] = ArunA_CellTiter_hNP: Viability Assessment in the ArunA Biomedical's Oris Neural Crest (hNC) Cell Migration Assay (AID 2283753)
How it was run: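 H9-derived hNP1 neuroprogenitors, 60,000/well on Matrigel, cultured 16 h, then 72 h chemical exposure in test medium. Cell titer via CellTiter Aqueous One; positive-direction fit vs DMSO.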

[6] = ArunA_Migration_hNP: ArunA Biomedical's Oris Neuroprogenitor (hNP) Cell Migration Assay (AID 2283754)
How it was run: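 Human H9-derived hNP1 neuroprogenitors on Matrigel with LIF/bFGF, plated around seeding stoppers for 16 h at 37C; stoppers removed at start of 72 h chemical exposure. Calcein-AM staining, fluorescence 494/517 nm in detection zone; loss-of-signal vs DMSO; cytochalasin D control.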

[7] = ArunA_Migration_hNC: ArunA Biomedical's Oris Neural Crest (hNC) Cell Migration Assay (AID 2283755)
How it was run: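 Human H9-derived neural crest stem cells, 60,000/well on Matrigel, 16 h at 37C, then 72 h chemical exposure after seeding-stopper removal. Migration into detection zone read as calcein-AM fluorescence (ex494/em517), relative to DMSO.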

[8] = ArunA_NOG_NucleusCount: ArunA Biomedical's Neurite Outgrowth (NOG) Assay for Nucleus Count (AID 2283756)
How it was run: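 Human H9-derived differentiated neurons were exposed for 48 h right after seeding. Hoechst-stained nuclei gated by size and intensity were counted by automated high-content imaging as viable neurons. Loss of signal vs DMSO.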

[9] = ArunA_NOG_BranchPointsPerNeurite: ArunA Biomedical's Neurite Outgrowth (NOG) Assay for Branch Points Per Neurite (AID 2283759)
How it was run: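 Automated image analysis traced neurites (processes >10 um) from valid cell bodies after Hoechst and βIII-tubulin staining. hNN cells from H9 embryonic stem cells, 48 h exposure. Fitted bidirectionally against DMSO.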

Cc1cccc2ccccc12
outcome [1]: inactive | outcome [2]: inactive

CC(C)(C)c1csc(-c2cc3cc(OCc4ccccc4CC(=O)O)ccc3o2)n1
AC50 [3]: 10.7 µM (active) | AC50 [1]: 21.1 µM (active) | AC50 [2]: 23.7 µM (active)

CC[C@H](NC(=O)c1cc(F)ccc1NS(=O)(=O)c1cccc2cccnc12)c1ccccc1
AC50 [1]: 57.2 µM (active)

CCN(Cc1cccnc1)C(=O)c1cccc(Cl)c1[C@]1(C)C(=O)N(Cc2ccc(OC)cc2OC)c2ccc(Cl)cc21
AC50 [1]: 23.8 µM (active) | AC50 [2]: 20.7 µM (active)

CO[C@H]1/C=C/O[C@@]2(C)Oc3c(C)c(O)c4c(O)c(c(/C=N/N5CCN(C)CC5)c(O)c4c3C2=O)NC(=O)/C(C)=C\C=C\[C@H](C)[C@H](O)[C@@H](C)[C@@H](O)[C@@H](C)[C@H](OC(C)=O)[C@@H]1C
AC50 [3]: 22.6 µM (active)

CN(C[C@@H](CC[N+]12CCC(C3CCCCC3)(CC1)CC2)c1ccc(Cl)c(Cl)c1)C(=O)c1cc(C(F)(F)F)cc(C(F)(F)F)c1
outcome [3]: inactive | AC50 [1]: 5.81 µM (active) | AC50 [2]: 5.8 µM (active)

CCN(Cc1cccc(S(=O)(=O)O)c1)c1ccc(C(=C2C=CC(=[N+](CC)Cc3cccc(S(=O)(=O)O)c3)C=C2)c2ccccc2S(=O)(=O)[O-])cc1
AC50 [3]: 15.8 µM (active) | outcome [2]: inactive

O=C1CCC(C2CCCCC2)CC1
AC50 [3]: 3.38 µM (active) | AC50 [1]: 50 µM (active) | AC50 [2]: 74.1 µM (active)

CCCCCc1ccc(N)cc1
outcome [3]: inactive | AC50 [1]: 50 µM (active) | outcome [2]: inactive

CCCOC(=O)c1cc(O)c(O)c(O)c1
outcome [3]: inactive | AC50 [1]: 50 µM (active) | AC50 [2]: 31.4 µM (active)

O=c1c(-c2ccc(O)cc2)coc2cc(O)cc(O)c12
AC50 [3]: 7.86 µM (active) | AC50 [1]: 62.9 µM (active) | AC50 [2]: 28.8 µM (active)

O=C(Nc1ccc(Cl)cc1)Nc1ccc(Cl)c(Cl)c1
outcome [4]: inactive | AC50 [5]: 25.9 µM (active) | AC50 [6]: 1.88 µM (active) | AC50 [7]: 1.46 µM (active) | outcome [8]: inactive | outcome [9]: inactive | AC50 [3]: 15.1 µM (active) | AC50 [1]: 6.35 µM (active) | AC50 [2]: 5.85 µM (active)

COc1ccc2cc(S(=O)(=O)N[C@H](CC(=O)N[C@H](Cc3ccc(CN4[C@H](C)CCC[C@@H]4C)cc3)C(=O)N(C)C(C)C)c3ccc4c(c3)OCO4)ccc2c1
AC50 [1]: 9.68 µM (active) | AC50 [2]: 9.32 µM (active)

O=C1O[C@H]([C@@H](O)CO)C(O)=C1O
outcome [3]: inactive | outcome [1]: inactive | outcome [2]: inactive

OC12N=C(c3ccccc3)SC1Cc1cc(Cl)ccc12 (stereo not drawn)
AC50 [3]: 17.1 µM (active) | AC50 [1]: 83.3 µM (active) | AC50 [2]: 76.2 µM (active)

— PubChem BioAssay (EPA / NIEHS)
